Most compounds without a hit are left out; they make up all but 3.2% or so of the library.
FLuc inh = firefly luciferase inhibition | actives 2.2% (n = 72,000) | AID 411 | P08659 | purified firefly luciferase, luminescence, 8 min | Potency, µM (series often up to 57.1 µM), hits mostly inhibitors; active = well fitted inhibition curve with a large enough effect; inconclusive = small, poorly fitted or top-dose-only effect; note: nearly all actives have a fitted effect of over 40% in size
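Titration-based qHTS; buffer 50 mM imidazole pH 7.2, 50 mM KCl, 7 mM MgCl2, 10 uM ATP, 0.01% Tween 20, 0.05% BSA; luciferase/luciferin detector mix added after compound; 8 min, ambient; luminescence.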
GBA mod = modulators of human glucocerebrosidase. P04062. purified enzyme, resorufin glucoside fluorescence (screen aimed at inhibitors), 20 min. Potency, µM. actives 1.1% (n = 48,000). AID 360; in the data active = potency below about 15 µM; inconclusive = mostly about 16 µM to 33 µM;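 note: the screen sought inhibitors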
Target sequence (P04062 whole entry, looked up): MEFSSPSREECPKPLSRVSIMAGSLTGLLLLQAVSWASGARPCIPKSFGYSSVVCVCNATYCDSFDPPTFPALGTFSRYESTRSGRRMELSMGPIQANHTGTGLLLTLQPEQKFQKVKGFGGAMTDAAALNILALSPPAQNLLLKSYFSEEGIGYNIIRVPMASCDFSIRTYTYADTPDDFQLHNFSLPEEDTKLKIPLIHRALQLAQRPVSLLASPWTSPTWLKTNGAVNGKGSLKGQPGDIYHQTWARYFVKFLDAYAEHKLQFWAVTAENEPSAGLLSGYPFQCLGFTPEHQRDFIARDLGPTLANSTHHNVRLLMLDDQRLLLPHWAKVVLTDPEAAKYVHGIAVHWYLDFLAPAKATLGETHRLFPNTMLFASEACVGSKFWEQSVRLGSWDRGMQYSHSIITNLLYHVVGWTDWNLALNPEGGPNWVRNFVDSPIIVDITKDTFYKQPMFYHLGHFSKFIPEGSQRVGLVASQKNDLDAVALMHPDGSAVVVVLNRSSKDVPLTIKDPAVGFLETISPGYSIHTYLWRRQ
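Normal human glucocerebrosidase (0.2 nM final) was assayed with resorufin β-D-glucopyranoside (30 uM final) in 50mM citric acid/KH2PO4, 10mM sodium taurocholate, 0.01% tween-20, pH 5.9. Compounds were titrated; fluorescence (Ex 548, Em 600) read after 20 min at RT.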
PK Bst = modulators of Bacillus stearothermophilus pyruvate kinase. purified pyruvate kinase, luminescence ATP production; ribose 5-phosphate activator present at AC10. Potency, µM. actives 1.2% (n = 51,000). AID 361; in the data active = potency below about 11 µM; inconclusive = mostly about 12 µM to 25 µM;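 the screen sought inhibitors and activators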
Numbers stand for hits; i = inactive; ? = inconclusive; nt = not tested or not shown; [ ] = another dose, or the depositor's remark.

SMILES	FLuc inh	GBA mod	PK Bst
N#Cc1cccc(-c2cncnc2NCc2ccccc2)c1	i[2.29 µM]	nt	nt
Cc1cccc2[nH]c(-c3ccc(NC(=O)c4ccco4)cc3)nc12	16µM	i	?
CC(CCc1ccccc1)NCC(O)c1ccc(O)c(C(N)=O)c1 (stereo not drawn)	i	nt	i
Fc1ccc(-c2nnc(Cc3nnc(-c4ccc(F)cc4)o3)o2)cc1	i	i	i
COc1ccc(NC(=O)Cn2nnc(-c3ccccc3NC(=O)c3ccco3)n2)cc1	i	7.2	i
O=C(O)/C(=C\c1ccncc1)c1cccc2ccccc12	i[11.4 µM]	nt	nt
CN1CCc2c(sc(/N=C/c3cccs3)c2C(N)=O)C1	i	i	i
Nc1ccccc1CCCC(=O)O	i[11.4 µM]	nt	nt
NCCNS(=O)(=O)c1cccc2c(Cl)cccc12	i	nt	nt
COc1ccc(C(=O)c2c[nH]c3ccccc23)cc1	10µM	nt	nt
Cc1ccc2c(COn3nnc4ccc(S(=O)(=O)N(C)C)cc43)cc(=O)oc2c1C	i	11	i
Cc1csc(NC(=O)c2cc3c(s2)CCC3)n1	2.5µM	nt	?
O=C(Nc1cccc(Cl)c1N1CCCC1)c1cc2ccccc2o1	i	i	nt
Cc1cccc2cc3ccc4ccccc4c3cc12	i[11.4 µM]	nt	nt
COc1cc(OC)cc(-c2nc3cc(C)ccc3o2)c1	16µM	?	i
CS(=O)(=O)N1CCC[C@@]2(CCN(Cc3ccc(C#N)cc3)C2)C1	i[11.4 µM]	nt	nt
CCSc1nc(N)c2c3c(sc2n1)CCC3	i	nt	i
CCc1nnc(NC(=O)CSc2nnc(-c3ccccc3OC)n2-c2ccccc2)s1	i	i	i
COC(=O)Cc1nnc(NC(=O)c2ccccc2)s1	i	nt	i
NC(=O)c1ccsc1NC(=O)COc1ccccc1	20µM	i	i
NCCSCc1ccccc1Cl	i[11.4 µM]	nt	nt
COc1ccc(OC)c(NC(=O)c2ccc(CN3CCOCC3)cc2)c1	i	nt	nt
CCN1CCN(c2cc(C)c3cc(NC(=O)c4cncc(Br)c4)ccc3n2)CC1	i	3.7	i
CCCCc1ccc(-c2nc(N)n[nH]2)cc1	7.9µM	nt	nt
O=c1c2ccccc2nc2c3ccccc3c3nncn3n12	i	i	0.9
SMILES	FLuc inh	GBA mod	PK Bst
Cc1ccccc1-c1ccc2ncnc(NCc3cccnc3)c2c1	i[2.29 µM]	nt	nt
COCCn1c(=O)c(C)nc2cnc(N3CCNCC3)nc21	i[11.4 µM]	nt	nt
COc1ccc(-c2cc3nc(C)c(CCC(=O)N4CCCCC4)c(C)n3n2)c(OC)c1	i	i	i
COC(=O)c1sc(NC(=O)c2cc3c(s2)CCCC3)nc1C	i	i	i
CN1CCN(CC(C)(C)NS(=O)(=O)c2ccc(Cl)cc2)CC1	i	14	i
C[N+](C)(N)CCC[N+](C)(C)N	i[11.4 µM]	nt	nt
CCOc1ccc2c(O)csc2c1	i	i	nt
O=C(Nc1ccc(F)c(Cl)c1)c1ccc2c(=O)n3c(nc2c1)CCCCC3	?	i	i
c1ccc2c(c1)nnn2CN1CCOCC1	i[11.4 µM]	nt	nt
CCOc1ccc(NC(=O)c2cnsn2)cc1	16µM	nt	?
CCCOc1ccc(-c2nnc(-c3ccncc3)o2)cc1	i	i	1.57
O=C(Nc1ccc2nsnc2c1)c1cccs1	i	i	i
COc1ccc(C2CC(C(F)(F)F)n3nc(C(=O)Nc4ccc5c(c4)OCO5)cc3N2)cc1 (stereo not drawn)	i	nt	nt
Cc1nc2nc(-c3ccccc3)cc(=O)n2[nH]1	25µM	i	nt
CCOC(=O)C1CCN(c2nc3ccccc3nc2C(C#N)C(=O)OCCOC)CC1 (stereo not drawn)	i	nt	2.3
Cn1cc(SCC(=O)NCc2ccc3c(c2)OCO3)c2ccccc21	i	nt	nt
CCOC(=O)N/N=C1/C[C@@H](O)[C@@H](O)[C@@H]2[C@@H]3C(=O)N(c4cccc(Oc5ccccc5)c4)C(=O)[C@H]3CC[C@@H]12	i[11.4 µM]	nt	nt
O=C(Nc1ccc2c(c1)OCCO2)c1cccnc1	i	i	i
O=C(Oc1ccc(OC(=O)N2CCOCC2)cc1)c1ccccc1	i	8.03	i
O=S1(=O)OC(c2ccc(O)cc2)(c2ccc(O)cc2)c2ccccc21	i[11.4 µM]	nt	nt
COc1cccc(NC(=O)c2cccc(OC)c2OC)c1	?	i	nt
NN(CC(=O)O)CC(=O)O	i[11.4 µM]	nt	nt
CN(C)c1ncc2nc(-c3cccc(C#N)c3)c(=O)n(C)c2n1	i[11.4 µM]	nt	nt
Cc1cc(N2CCC(C(=O)Nc3ccc(F)cc3)CC2)nc(-c2ccccc2)n1	i	?	i
O=C(COC(=O)c1cccnc1)Nc1cccc(Cl)c1	i	i	i
SMILES	FLuc inh	GBA mod	PK Bst
C[C@@H](SCc1ccccc1)C(=O)O	i[11.4 µM]	nt	nt
CCN1C(=O)[C@H]2[C@H]3[C@H](O)[C@H](O)C/C(=N/NC(=O)OCc4ccccc4)[C@@H]3CC[C@@H]2C1=O	i[11.4 µM]	nt	nt
CC(=O)c1cc2c(cc1NC(=O)c1cc(C)nn1-c1ccccc1)OCO2	i	nt	nt
Brc1ccccc1-c1nc(-c2ccccc2)no1	3.2µM	nt	nt
N#C/C(C(N)=O)=c1/ccc2c(c1)N1C3=C(CCCC3)CC3CCCCC31N=2 (stereo not drawn)	16µM	?	nt
Cc1occc1C(=O)Nc1sc2c(c1C(N)=O)CCCCC2	13µM	i	i
CC(C)(C)c1ccc(-c2nnc(SCC(=O)O)n2N)cc1	16µM	i	nt
CS(=O)(=O)N1CCC[C@@]2(CCN(c3ccccn3)C2)C1	i[11.4 µM]	nt	nt
C/C(=N\O)c1ccc2c3c([nH]c2c1)CCCC3	16µM	nt	nt
CCn1nc(NC(=O)c2ccccn2)c2cc3cc(C)ccc3nc21	7.94µM	i	nt
NC(=O)N/N=C1\CC[C@H](O)C[C@@H]1CC(=O)O	i[11.4 µM]	nt	nt
COc1ccc(Oc2ncc3ncc(=O)n(Cc4cccc(OC)c4)c3n2)cc1	i[11.4 µM]	nt	nt
COc1ccc(-c2cc(C(=O)NCc3cccs3)no2)cc1OC	i	nt	nt
CC(C)(C)N1C(=O)[C@H]2[C@H]3[C@H](O)[C@H](O)C/C(=N/NC(=O)OCc4ccccc4)[C@@H]3CC[C@@H]2C1=O	i[11.4 µM]	nt	nt
Cc1cc(-c2cc(C)c(O)c(C(C)(C)C)c2)cc(C(C)(C)C)c1O	i[11.4 µM]	nt	nt
Cn1c(=O)c(=O)n(C)c2cc(S(=O)(=O)Nc3ccc4c(c3)OCCO4)ccc21	i	i	i
CC[C@H](C(=O)c1cccs1)C(O)(C(F)(F)F)C(F)(F)F	i[11.4 µM]	nt	nt
CCc1nnc(NC(=O)c2ccc(S(=O)(=O)N3CCCCC3C)cc2)s1 (stereo not drawn)	i	i	i
Cc1cccn2cc(-c3ccc(F)cc3)nc12	7.9µM	nt	nt
CC1=C(C(=O)Nc2ccccc2)C(c2ccco2)C(C#N)=C(SCc2ccccc2)N1 (stereo not drawn)	i	nt	nt
Cc1ccc(-c2nc(-c3ccccc3)no2)c(Cl)c1	0.25µM	nt	nt
C=CCNS(=O)(=O)c1ncnc2nc[nH]c12	i[11.4 µM]	nt	nt
CCOc1cc(OCC)cc(C(=O)Nc2cccnc2)c1	i	?	i
CC1=CC(=O)C2=C(C)CC[C@@H]3[C@@H](OC(=O)[C@H]3C)[C@H]12	i	nt	nt
Cc1ccc(-n2c(-c3ccncc3)nnc2-c2ccco2)cc1	i	i	i
SMILES	FLuc inh	GBA mod	PK Bst
NC(N)=N[C@H](CC(=O)O)c1ccccc1	i[11.4 µM]	nt	nt
CC(C)NC(=O)N1CCCC2(CCN(C(=O)c3cccc(F)c3)CC2)C1	i[11.4 µM]	nt	nt
CCN(CC)S(=O)(=O)c1ccc(S(=O)(=O)Nc2cc3c(cc2C(C)=O)OCO3)cc1	i	15	i
N[C@@H](CS(=O)O)C(=O)O	i	nt	nt
OCCN(CO)CO	i[11.4 µM]	nt	nt
Oc1cccc(Nc2nc(NCC3CCCO3)c3ccccc3n2)c1 (stereo not drawn)	i	7.6	nt
O=C(Nc1ccccc1)N1CC[C@@]2(CCCN(C(=O)c3cc(C(F)(F)F)cc(C(F)(F)F)c3)C2)C1	i[11.4 µM]	nt	nt

Screens deposited in PubChem by National Center for Advancing Translational Sciences (NCATS).
